# Where “and” joins values, the source holds several entries; their conditions need not be identical. Identical values can stand only once. Records with an inconclusive call do not appear. Where a call stands in place of a potency, no number is given. Calls of active or inactive are those of the source. Unless noted, calls come from the whole dose curve; as a rule, active = well fitted curve in the direction sought with a large enough effect; inconclusive = small, poorly fitted or top-dose-only effect, or another doubt; inactive = no such curve, though single readings can be large; an effect the other way counts as inactive or inconclusive.
# Columns and labels:
# [1] = Cell Viability - LYMP1-002 - Assay at 40 hr (AID 994); note: nearly all actives have a fitted effect of over 60% in size
# Procedure, shortened: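 qHTS cytotoxicity; 2500 cells/well, 5 hr 37 C settle, compound 40 hr 37 C. CellTiter-Glo, 30 min RT, luminescence (ATP). Concentration-response, Hill fit → AC50. Pos. ctrl tetraoctylammonium bromide.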
# [2] = molecular target: alpha-glucosidase (Oryza sativa, rice) (UniProt Q653V4); assay: Counterscreen for Glucocerebrosidase Inhibitors: qHTS Assay for Rice alpha-Glucosidase at pH 5.0 (AID 997)
# Procedure, shortened: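 Endpoint fluorogenic assay at pH 5.0: compounds (0.7 nM to 77 uM) titrated against 4 nM rice enzyme and 400 uM 4-MU-alpha-glucoside for 20 min at room temperature; NaOH/glycine stop, read ex 365/em 440 nm, Hill-fitted AC50.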
# [3] = molecular target: Alpha-galactosidase (Coffea arabica) (UniProt Q42656); assay: Counterscreen for Glucocerebrosidase Inhibitors: qHTS Assay for Coffee Bean alpha-Galactosidase at pH 5.9 (AID 998)
# Alpha-galactosidase (Coffea arabica), sequence (Q42656 whole entry, looked up): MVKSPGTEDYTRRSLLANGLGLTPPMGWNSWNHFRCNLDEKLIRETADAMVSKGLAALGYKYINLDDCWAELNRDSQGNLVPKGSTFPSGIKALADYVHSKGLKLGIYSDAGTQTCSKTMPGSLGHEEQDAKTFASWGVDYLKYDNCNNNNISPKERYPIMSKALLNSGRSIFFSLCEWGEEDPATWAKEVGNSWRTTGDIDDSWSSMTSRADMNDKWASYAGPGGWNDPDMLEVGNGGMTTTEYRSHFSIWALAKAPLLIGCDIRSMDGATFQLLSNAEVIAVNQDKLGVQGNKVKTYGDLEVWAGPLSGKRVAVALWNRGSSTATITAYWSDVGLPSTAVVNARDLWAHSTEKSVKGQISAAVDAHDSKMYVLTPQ
# Procedure, shortened: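 Enzyme 2 nM + cpd (0.7 nM–77 uM titration) + 4-MU-alpha-Gal 80 uM, pH 5.9 citrate/Tween-20, RT 20 min, NaOH/glycine stop pH 10, fluor 365/440. Normalized to no-enzyme and full-activity controls; Hill-fit AC50.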
# [4] = Validation of Assay for Modulators of Lamin A Splicing (AID 1459; active = well fitted curve in the direction sought with a large enough effect in the signal ratio; the % refers to the signal ratio;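 note: cells exposed to compound for two days before reading; ratio rise marks activators and ratio drop marks inhibitors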)
# Procedure, shortened: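 Splicing correction read as GFP (500-530 nm) over DsRed2 (575-640 nm) object intensity after 48 h compound exposure of reporter HeLa S3 clones (600 cells/well, 2% FBS medium); ancitabine and cycloheximide titrations, 0.5% DMSO as vehicle.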
# [5] = qHTS Assay for Lipid Storage Modulators (AID 1519; calls by dose curve); conditions: Drosophila S3 cells, BODIPY lipid droplet/cell ratio, laser cytometry, cells loaded with oleic acid
# Procedure, shortened: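 Cells seeded at 5,000 per well were treated with compounds over a concentration series and loaded with oleic acid (400 uM, as added). Lipid droplet fluorescence (488 nm excitation, 500-530 nm channel) was read by laser-scanning cytometry and normalized to 20 uM Triacsin C.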
# [6] = molecular target: DNA repair nuclease/redox regulator APEX1 (Homo sapiens) (UniProt P27695); assay: qHTS Validation Assay for Inhibitors of the Human Apurinic/apyrimidinic Endonuclease 1 (APE1) (AID 1705;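 note: TAMRA fluorescence gain over two minutes as APE1 cuts a quenched THF abasic duplex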)
# DNA repair nuclease/redox regulator APEX1 (Homo sapiens), sequence (P27695 whole entry, looked up): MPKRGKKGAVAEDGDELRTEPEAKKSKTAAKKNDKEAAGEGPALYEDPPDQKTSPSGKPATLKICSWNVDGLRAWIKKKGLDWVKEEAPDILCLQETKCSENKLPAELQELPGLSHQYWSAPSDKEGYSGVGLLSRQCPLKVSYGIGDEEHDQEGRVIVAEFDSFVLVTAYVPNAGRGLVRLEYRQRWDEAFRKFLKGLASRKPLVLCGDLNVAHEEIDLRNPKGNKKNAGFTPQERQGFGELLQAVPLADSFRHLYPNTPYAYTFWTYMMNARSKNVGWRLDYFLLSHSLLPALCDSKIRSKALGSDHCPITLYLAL
# Procedure, shortened: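 Activity read as rising fluorescence (598 nm emission, 525 nm excitation) from incision of a TAMRA/BHQ-2 duplex carrying a THF abasic site (50 nM). Compound and enzyme sat 15 min at RT before substrate start; signal change between first and third 60-s reads.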
# [7] = Counterscreen for APE1 Inhibitors: Fluorescent Dye Displacement Validation Assay (AID 1707)
# Procedure, shortened: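 Reaction mixture of 250 nM Thiazole Orange and 50 nM double-stranded abasic-site DNA was dispensed, compounds were pin-transferred, and fluorescence was read at endpoint (480 nm ex, 540 nm em). Reduced fluorescence indicated dye displacement by DNA binding.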
# [8] = qHTS for differential inhibitors of proliferation of Plasmodium falciparum line 3D7 (AID 1876);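 note: parasite growth measured after three days of culture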
# [9] = qHTS for differential inhibitors of proliferation of Plasmodium falciparum line GB4 (AID 1816); conditions: Potency: Plasmodium falciparum GB4 proliferation inhibition;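 note: parasite growth measured after 72 h incubation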; note: potency is the fitted concentration of half-maximal effect
# [10] = qHTS for differential inhibitors of proliferation of Plasmodium falciparum line 7G8 (AID 1815);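 note: parasite growth measured after three days of incubation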
# [11] = measured here: cell count channel max response
# [12] = measured here: lipid channel max response
smiles,measurement,setting,value
C[C@]12CCC(=O)C=C1CC[C@@H]1[C@@H]2CC[C@]2(C)C(=O)CC[C@@H]12,Potency,[1],inactive
same,outcome,[2],inactive
same,outcome,[3],inactive
same,outcome,[4],inactive
same,"activity change, negative = inhibition",[5]; at 57.5 µM (top of the series),0.917% (inactive)
same,max response,[5]; [11],67.2%
same,max response,[5]; [12],68.1%
same,Potency,[6],inactive
same,outcome,[7],inactive
same,Potency,[8],inactive
O=C(CCCN1CCC2(CC1)C(=O)NCN2c1ccccc1)c1ccc(F)cc1,outcome,[2],inactive
same,outcome,[3],inactive
same,outcome,[4],inactive
same,"activity change, negative = inhibition",[5]; at 25.7 µM (top of the series),-0.907% (inactive)
same,"activity change, negative = inhibition",[5]; at 57.5 µM (top of the series),7.99% (inactive)
same,max response,[5]; [11],-5.72% and 5.19%
same,max response,[5]; [12],-10.3% and 17.9%
same,Potency,[6],inactive
CC(NC(C)(C)C)C(=O)c1cccc(Cl)c1 (stereo not given),outcome,[4],inactive
same,"activity change, negative = inhibition",[5]; at 57.5 µM (top of the series),9.02% (inactive) and 0.884% (inactive)
same,max response,[5]; [11],11.7% and -20.3%
same,max response,[5]; [12],23.1% and -17.7%
same,Potency,[6],inactive
same,outcome,[7],inactive
same,Potency,[9],12.6 µM (active)
same,Potency,[8],inactive
CC[N+](CC)(CC)CCOc1cccc(OCC[N+](CC)(CC)CC)c1OCC[N+](CC)(CC)CC,outcome,[3],inactive
same,"activity change, negative = inhibition",[5]; at 25.7 µM (top of the series),0.548% (inactive)
same,max response,[5]; [11],-4.51%
same,max response,[5]; [12],-4.34%
O=c1oc2ccccc2c(O)c1Cc1c(O)c2ccccc2oc1=O,"activity change, negative = inhibition",[5]; at 25.7 µM (top of the series),0.983% (inactive)
same,max response,[5]; [11],-11.3%
same,max response,[5]; [12],-10.4%
CCC1(CC)C(=O)C=CNC1=O,"activity change, negative = inhibition",[5]; at 25.7 µM (top of the series),-2.39% (inactive)
same,"activity change, negative = inhibition",[5]; at 57.5 µM (top of the series),5.04% (inactive)
same,max response,[5]; [11],-5.28% and 19.1%
same,max response,[5]; [12],-7.28% and 25.2%
CC(C)c1cccc(C(C)C)c1O,Potency,[1],inactive
same,outcome,[2],inactive
same,outcome,[3],inactive
same,outcome,[4],inactive
same,"activity change, negative = inhibition",[5]; at 25.7 µM (top of the series),-0.519% (inactive)
same,max response,[5]; [11],-4.81%
same,max response,[5]; [12],-3.68%
same,Potency,[6],inactive
same,outcome,[7],inactive
same,Potency,[10],inactive
same,Potency,[9],inactive
same,Potency,[8],inactive
Clc1cccc(SC2CCNCC2)n1,"activity change, negative = inhibition",[5]; at 57.5 µM (top of the series),-5.67% (inactive)
same,max response,[5]; [11],-24.9%
same,max response,[5]; [12],-29.2%
Clc1ccc(C(c2ccc(Cl)cc2)C(Cl)(Cl)Cl)cc1,Potency,[1],inactive
NC(=O)CS(=O)C(c1ccccc1)c1ccccc1 (stereo not given),"activity change, negative = inhibition",[5]; at 57.5 µM (top of the series),4.67% (inactive)
same,max response,[5]; [11],3.09%
same,max response,[5]; [12],10.7%
O=P1(N(CCCl)CCCl)NCCCO1 (stereo not given),Potency,[1],inactive
same,outcome,[2],inactive
same,outcome,[3],inactive
same,"activity change, negative = inhibition",[5]; at 57.5 µM (top of the series),0.148% (inactive)
same,max response,[5]; [11],-27.9%
same,max response,[5]; [12],-28.7%
same,Potency,[6],inactive
same,outcome,[7],inactive
same,Potency,[10],inactive
same,Potency,[9],inactive
same,Potency,[8],inactive
O=c1[nH]oc2c1CCNC2,outcome,[2],inactive
same,outcome,[3],inactive
same,"activity change, negative = inhibition",[5]; at 25.7 µM (top of the series),-3.52% (inactive)
same,"activity change, negative = inhibition",[5]; at 57.5 µM (top of the series),-0.0762% (inactive) and 5.91% (inactive)
same,max response,[5]; [11],-6.88% and 7.61% and 14.4%
same,max response,[5]; [12],-10.1% and 10.3% and 21.9%
same,Potency,[6],inactive
same,outcome,[7],inactive
same,Potency,[10],inactive
same,Potency,[9],inactive
same,Potency,[8],inactive
Cn1c(=O)c2[nH]cnc2n(C)c1=O,outcome,[3],inactive
same,"activity change, negative = inhibition",[5]; at 25.7 µM (top of the series),-0.949% (inactive) and -1.67% (inactive)
same,"activity change, negative = inhibition",[5]; at 57.5 µM (top of the series),8.67% (inactive)
same,max response,[5]; [11],-7.33% and -5.65% and 13.2%
same,max response,[5]; [12],-6.71% and -6.91% and 31.3%
same,outcome,[7],inactive
CC(C)N(CCC(C(N)=O)(c1ccccc1)c1ccccn1)C(C)C (stereo not given),outcome,[4],inactive
same,"activity change, negative = inhibition",[5]; at 57.5 µM (top of the series),4.57% (inactive) and -1.93% (inactive) and 1.94% (inactive)
same,max response,[5]; [11],23.6% and -10.4% and -17.4%
same,max response,[5]; [12],33.6% and -11% and -15.7%
same,Potency,[6],inactive
same,outcome,[7],inactive
same,Potency,[10],inactive
same,Potency,[8],inactive
COP(=S)(OC)Oc1ccc(SC)c(C)c1,Potency,[1],inactive
same,"activity change, negative = inhibition",[5]; at 57.5 µM (top of the series),5.63% (inactive)
same,max response,[5]; [11],23%
same,max response,[5]; [12],29.4%
CCOC(=O)CC(SP(=S)(OC)OC)C(=O)OCC (stereo not given),Potency,[1],inactive
Cc1ccc(C(=O)c2ccc(CC(=O)O)n2C)cc1,"activity change, negative = inhibition",[5]; at 25.7 µM (top of the series),-1.39% (inactive)
same,max response,[5]; [11],-5.63%
same,max response,[5]; [12],-8.93%

# From PubChem BioAssay (NCATS)
